High-throughput results as filed in PubChem BioAssay.
ADAM17 inh – inhibits human ADAM17; 0.83% of 370,000 active; P78536; recombinant ADAM17, EDANS/DABCYL FRET peptide cleavage; inhibition, % at 6.95 µM;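 active = inhibition above the mean of compounds lying between control limits plus 3 SD, set per campaign, cut at about 8.5% in these data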
FGF22 binding – shifts melting point of recombinant human FGF22; AID 651658; recombinant FGF22 thermal shift, SYPRO orange fluorescence; percent of sucrose octasulfate shift, DMSO zero; Q9HCT0; 1.5% of 340,000 active; activity (Tm shift, normalised), % at 9.99 µM;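 active = mean Tm shift, scaled 0 neutral to 100 positive control, at about 1.3% or above, every replicate too, limit read from the data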
Target sequence (Q9HCT0 whole entry, looked up): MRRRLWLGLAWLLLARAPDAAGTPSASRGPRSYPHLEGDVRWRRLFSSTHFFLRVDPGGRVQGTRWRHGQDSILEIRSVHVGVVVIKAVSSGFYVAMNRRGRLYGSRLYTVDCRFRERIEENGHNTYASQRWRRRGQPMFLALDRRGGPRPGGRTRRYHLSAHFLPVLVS
Ecoli rRNA inh – selective bacterial rRNA inhibition in E. coli | AID 720706 | GFP signal change (wild-type ribosome), % (test concentration not listed) | 1.6% of 350,000 active | E. coli WT GFP vs humanized-ribosome RFP mutants, fluorescence, 24 h; hits give low values; DMSO median 0, no signal -100;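 active = significant combined selectivity score with lowered wild-type GFP, culture density cut under 30%, mutant RFP and density less affected; inactive = any of these conditions unmet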
ADAM10 inh – inhibits human ADAM10. inhibition, % at 7 µM. 0.62% of 370,000 active. O14672. AID 720582. recombinant ADAM10, EDANS/DABCYL FRET peptide cleavage, 3 h;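 active = inhibition above a per-campaign cutoff equal to the mean of compounds falling between control-based bounds plus 3 SD, cut at about 20% in these data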
KLK7 zymogen act – proKLK7 (human) activation, primary screen. purified proKLK7, EDANS-DABCYL substrate fluorescence; 100% is mature enzyme control, 0% vehicle. activation, % at 7 µM. 0.9% of 370,000 active;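 active = activation above the mean of all tested compounds plus 3 SD, computed per campaign excluding outliers beyond control limits, cut at about 13% in these data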
Target sequence (P49862 whole entry, looked up): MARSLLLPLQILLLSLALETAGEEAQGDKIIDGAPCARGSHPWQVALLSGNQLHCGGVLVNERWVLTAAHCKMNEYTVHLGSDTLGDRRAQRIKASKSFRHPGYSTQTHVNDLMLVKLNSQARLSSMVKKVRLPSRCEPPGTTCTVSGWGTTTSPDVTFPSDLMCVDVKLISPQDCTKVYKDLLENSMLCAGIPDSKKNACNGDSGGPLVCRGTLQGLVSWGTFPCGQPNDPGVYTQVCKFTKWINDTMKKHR
Each line names hits and unclear results; the compound was inactive in the other large screens. A selection: hits, their analogues and other compounds. The true share with any hit is near 3.8%.

COc1ccc2c(C=O)cn(C)c2c1	FGF22 binding 43.0
C#CCn1c2ccccc2c(=O)n1C(C)CBr (stereo unspecified)	none
CC(=O)Nc1ccc2c(c1)C(=O)c1ccccc1C2=O	none (no result: FGF22 binding, Ecoli rRNA inh)
COc1cc(/C=N/NC(=O)c2cc(O)cc(O)c2)ccc1OC(=O)c1ccccc1	none
O=C1c2ccccc2C(c2nnnn2Cc2ccccc2)N1CCc1ccccc1F (stereo unspecified)	Ecoli rRNA inh -21
CCOc1cc(CO)cc(Br)c1OCC(=O)Nc1ccccc1C	FGF22 binding 42.9
Cn1c(SCC(=O)N2CCCC2=O)nnc1-c1ccccc1F	FGF22 binding 43.3
O=C(Oc1cccc2ccccc12)c1ccccc1	none
COC(=O)COc1ccc(S(=O)(=O)NCCC2=CCCCC2)cc1C	Ecoli rRNA inh -21
Cc1ccccc1OCC1CNC(=O)O1 (stereo unspecified)	FGF22 binding 43
C=CCn1c(SCC(=O)c2ccc(O)c(O)c2)nnc1-c1cccc(Cl)c1	none
COc1ccc(NC(=S)NC(C)c2ccncc2)cc1OC (stereo unspecified)	none
COc1ccc(CC(=O)NNC(=O)CCc2ccccc2)cc1OC	FGF22 binding 43
COc1ccc(NC(=O)c2cc(C)on2)cc1	none
COc1ccccc1NC(=O)C1=C(C)NC(=O)NC1c1ccc(C)cc1 (stereo unspecified)	none
O=S1(=O)N[C@H](Cc2ccccc2)COc2cc(N3CCC[C@H]3CO)ccc21	none
NS(=O)(=O)c1ccc(NC(=O)COC(=O)COc2ccc(Cl)cc2)cc1	FGF22 binding 43.1 (no result: Ecoli rRNA inh)
COCC(=O)Nc1ccc2c(c1)OC[C@@H](C)N(C(=O)C1CCCC1)C[C@H](C)[C@H](OC)CN(C)C2=O	none (no result: ADAM17 inh, FGF22 binding, ADAM10 inh, KLK7 zymogen act)
O=C(O)c1cccc(S(=O)(=O)NCCC(c2ccccc2)c2ccccc2)c1	Ecoli rRNA inh -27
COc1ccc(C)cc1NC(=O)NCc1ccco1	none
O=C(CN1CCOCC1)Nc1nc(-c2ccc(Cl)cc2)cs1	none
Cn1cc(CNC(=O)c2cc(COc3ccc4c(c3)CCCC4)on2)cn1	Ecoli rRNA inh -32.5
O=C(c1c[nH]c2ccccc12)C(Cl)c1ccccc1 (stereo unspecified)	Ecoli rRNA inh -24
CCN(CC)CCNC(=O)c1cc2c(-c3ccc(Cl)cc3)nn(C)c2s1	KLK7 zymogen act 17
C/C(=N\NC(=O)c1ccc(N/N=C(\C)c2ccc(O)cc2)cc1)c1ccc(O)cc1	Ecoli rRNA inh -21
CC(Oc1ccccc1)c1ccnc2nc(N3CCOCC3)nn12 (stereo unspecified)	FGF22 binding 43.4
CC(=O)Nc1cc(-c2ccccc2N(C)C)cn2c(-c3ccccc3)cnc12	none
Cc1ccc(NC(=O)C2CCCC2)c(Br)c1	none
CCCC(=O)N1CC2(CN(C)C2)c2c(n(C)c3cc(OC)ccc23)[C@@H]1CO	none (no result: ADAM17 inh, ADAM10 inh, KLK7 zymogen act)
CC(=O)N(C)C[C@@H]1Oc2ncc(C3=CCCC3)cc2C(=O)N([C@@H](C)CO)C[C@H]1C	none (no result: ADAM17 inh, ADAM10 inh, KLK7 zymogen act)
CC(C)C[C@H]1CNC(=S)N1C[C@H]1CCCN1C[C@H](Cc1ccc(O)cc1)N1C[C@H](Cc2ccc(O)cc2)N(CC2CCCCCC2)C1=S	FGF22 binding 43
CCCCc1cc(=O)oc2cc(C)cc(OCC(=O)N3CCC(C(=O)O)(c4ccccc4)CC3)c12	Ecoli rRNA inh -13
O=C(C[C@@H]1CC[C@@H]2[C@H](COC[C@H](O)CN2Cc2ccc(C(F)(F)F)cc2)O1)NCCc1ccccc1	none (no result: ADAM17 inh, ADAM10 inh, KLK7 zymogen act)
CCN(CC)Cc1oc(CO)cc(=O)c1O	FGF22 binding 43.1
Cc1cc(NC(=O)CSc2nccn2-c2cccc(C)c2C)no1	Ecoli rRNA inh -27.9
Oc1ccc(Br)cc1-c1nc2cnccn2c1NC1CCCC1	KLK7 zymogen act 49.3 (no result: FGF22 binding, Ecoli rRNA inh)
CCN(C[C@H]1N[C@@](C)(C(=O)OC)[C@H]2C(=O)N(C)C(=O)[C@@H]12)C(=O)COC	FGF22 binding 43.0
O=C(Nc1ccccc1)OC1CC2CC1[C@H]1CCCCN1[C@H]2Cc1ccccc1 (stereo partly specified)	none (no result: FGF22 binding, Ecoli rRNA inh)
CCOC(=O)CC(NC(=O)c1cccc2c1C(=O)N(Cc1cccnc1)C2)c1ccc(OCC)c(OC)c1 (stereo unspecified)	FGF22 binding 43.1 (no result: Ecoli rRNA inh)
COc1ccc(-c2cn3c(C)c(C(=O)Nc4cccc(C)n4)sc3n2)cc1	Ecoli rRNA inh -29.5
C[C@H]1CN([C@@H](C)CO)C(=O)c2cc(NC(=O)C3CCCCC3)ccc2O[C@@H]1CN(C)S(=O)(=O)c1cn(C)cn1	none (no result: ADAM17 inh, ADAM10 inh, KLK7 zymogen act)
O=C(N/N=C/c1cc(O)ccc1Br)c1cccnc1	none
O=C(O)CN(c1cccc(C(F)(F)F)c1)S(=O)(=O)c1ccccc1	none
Cc1noc(C)c1S(=O)(=O)N(C)C[C@@H]1OCCCC[C@H](C)Oc2ccc(NS(=O)(=O)c3ccc(Cl)cc3)cc2C(=O)N([C@@H](C)CO)C[C@H]1C	none (no result: ADAM17 inh, ADAM10 inh, KLK7 zymogen act)
COCC(=O)N1CC2(CCN(C(=O)CN3CCOCC3)CC2)c2c([nH]c3cc(OC)ccc23)[C@H]1CO	none (no result: ADAM17 inh, FGF22 binding, ADAM10 inh, KLK7 zymogen act)
COc1ccc2c3c(n(C)c2c1)[C@H](CO)N(C(=O)c1ccccc1)CC31CN(C(=O)c2ccccc2)C1	none (no result: ADAM17 inh, ADAM10 inh, KLK7 zymogen act)
CC(C)C[C@@H]1COc2cccc(N3CCC[C@@H]3CO)c2S(=O)(=O)N1	none
CN(c1cccc(NC(=O)CN(c2cccc(F)c2)S(C)(=O)=O)c1)S(C)(=O)=O	FGF22 binding 43.0
O=C(Cc1cccc2ccccc12)NCCOc1ccccc1F	Ecoli rRNA inh -39
CO[C@@H]1CN(C)C(=O)c2ccc(NS(C)(=O)=O)cc2OC[C@@H](C)N(C(=O)C2CC2)C[C@@H]1C	none (no result: ADAM17 inh, ADAM10 inh, KLK7 zymogen act)
COc1cccc2cc(-c3ccnc(N)n3)oc12	Ecoli rRNA inh -32
CO[C@@H]1CN(C)C(=O)c2ccc(NC(=O)Nc3cc(F)ccc3F)cc2OC[C@@H](C)N(C(=O)c2cnccn2)C[C@H]1C	none (no result: ADAM17 inh, ADAM10 inh, KLK7 zymogen act)
